# Screening data: PubChem BioAssay, National Center for Advancing Translational Sciences (NCATS)
# Pf Dd2 growth = blocks in vitro growth of P. falciparum Dd2. P. falciparum Dd2 growth, SYBR Green, 72 h. 120,000 compounds, 4.3% hits. Potency, µM (titrated, usually from 28.9 µM), for inactives: at the top dose activity, negative = inhibition, usual class: inhibitors. AID 1347417; active = well fitted inhibition curve with a large enough effect;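 note: plate controls were DMSO vehicle for no effect and reference drug for full effect; nearly all actives have a fitted effect of over 65% in size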
#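 Readout: SYBR Green fluorescence, 485 nm excitation, 535 nm emission, after ~16 h lysis at 37C. Before that, Dd2-infected red cells (2.5% hematocrit) grew 72 h with compound, 29 uM top final concentration.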
# Active calls of the source: *; i = inactive; [ ] = remark or other dose. The full list was thinned out, with hits kept by preference. Potency is the fitted concentration of half-maximal effect.
SMILES,Pf Dd2 growth
COc1ccccc1C(=O)NC[C@H]1COCc2nc3cc(C)ccc3n21,-14%[44.1 µM]
COc1cc2nc(Nc3ccc(C)c(C)c3)nc(N)c2cc1OC,0.1µM*
C[C@@H]1CN(Cc2nc(C(N)=O)no2)CC[C@@]1(O)C1CCOCC1,-5%
O=C(c1ccc2ncccc2c1)N1CCC2(CC1)Nc1ccccc1NC2=O,8%
CC(C)c1nncn1C1CCN(S(=O)(=O)c2cccc(F)c2)CC1,-21%
Cn1nc(C(=O)N2CC(C)(C)C(C)(O)C2)cc1-c1cccs1 (stereo not drawn),-11%
Cc1ccc(-c2ncc(C(=O)NCCC3=CCCCC3)c(-c3ccncc3)n2)cc1,-24%
CCCC1C=CCN1C(=O)c1coc(CN2CCN(c3ccccc3F)CC2)n1 (stereo not drawn),-10%
O=C(NC[C@H]1O[C@@H](CC(=O)N2CCN(c3ccc(F)cc3)CC2)[C@H](O)[C@@H]1O)c1ccccc1,7%
O=C(c1ccccc1)N1C[C@@H](F)[C@@H](OCc2nc3ccc(C(F)(F)F)cc3[nH]2)C1,i
CCCn1cc(-c2ccncc2)cc1C(=O)NC(C)c1ccc(OC)cc1 (stereo not drawn),7.9µM*
COc1ccccc1NC(=O)Cn1c(=O)c(-c2noc(C)n2)c2n(c1=O)CCCC2,29%
CC(C)NC(=O)c1ccc(Cn2c(SCc3ccc(F)cc3)nc3cccnc32)cc1,-7%
Cc1noc([C@@H]2CN(S(=O)(=O)c3ccc(Cl)s3)C[C@H]2C(N)=O)n1,-3%
CN(Cc1ccc(F)cc1)C1CCCc2ccccc21 (stereo not drawn),i
Cc1ccc2[nH]c(CN3CCN(CC4CCN(C)CC4)CC3)cc(=O)c2c1,8%
CN1CCC2(CC1)Cc1ccccc1CN([S+](C)(=O)[O-])C2,-27%
Cc1cccc(S(=O)(=O)c2cn(C)c3cc(N4CCC(C)CC4)c(F)cc3c2=O)c1,29%
O=C(c1ccc(C(F)(F)F)cc1)N1CCN2C(=O)N(C3CCCCC3)C[C@H]2C1,-17%[44.1 µM]
COc1ccc(NC(=O)CSc2cn(CCNC(=O)c3ccc(OC)cc3)c3ccccc23)cc1,-12%
Cc1ccc(-c2nnc3ccc(Nc4cccc(N(C)C)c4)nn23)nc1,-7%[44.1 µM]
Cc1cn2nc(C(=O)NCc3cccc(Cl)c3)cc2c(=O)[nH]1,8%
O=C(c1ccc(C(F)(F)F)cc1)N1CCCC2(CC(c3ccccc3)=NO2)C1 (stereo not drawn),8%
Cc1noc(C)c1C(=O)N1CCC2(CC1)CN([S+](=O)([O-])c1ccccc1)CCO2,18%
CC(C)(C)n1nnnc1C1CC2(CCOCC2)C(=O)N1CCc1nc2ccccc2[nH]1 (stereo not drawn),i
SMILES,Pf Dd2 growth
CC(=O)N1CCC(Cc2ncc(C)n2C2CC2)C1 (stereo not drawn),-24%
Cc1ccc(-n2c(-c3ccco3)nc3c(cnn3-c3ccc(C)cc3)c2=O)cc1,11µM*
Cc1ccc([S+](=O)([O-])N2CCCC(c3nn(-c4ccc(Cl)cc4)c(=O)[nH]3)C2)cc1 (stereo not drawn),-21%
CCn1cc(CN(C)C(=O)CCC[C@@H]2[C@H]3CCCN4CCC[C@@H](CN2C)[C@@H]34)c(C)n1,i
COc1cccc(-c2nc3cnccn3c2NCCC(=O)Nc2cccc(Cl)c2)c1,i
O=C1CCCN1CCCN1C(=O)[C@@H]2C[C@@H](O)CN2C2(CN(Cc3ccccc3Cl)C2)C1=O,49%
O=C1OC2(CN1CC1CCOCC1)CN(C(=O)c1ccc(Oc3ccccc3)cc1)C2,-6%[44.1 µM]
COCCn1c(C)cc(O)c(C(c2ccc(F)cc2)N2CCN(c3ccccc3)CC2)c1=O (stereo not drawn),i
O=C(c1ccc(F)cc1Cl)N1CCN(c2cc(-c3ccc(F)cc3)[nH]n2)CC1,i
O=C1CCC(CNC(=O)c2nc(-c3ccccc3)cc3[nH]ccc23)N1 (stereo not drawn),3%[44.1 µM]
COc1ccc(C(=O)N2CCCC3(CCC(=O)N(Cc4ccncc4)C3)C2)o1 (stereo not drawn),-13%
O=C(CC1CCOCC1)NCCc1ccccn1,51%
COc1cccc(-c2noc(CC3CCN(C(=O)c4ccc(N(C)C)cc4)CC3)n2)c1,5µM*
CNC(=O)[C@@H]1CN(C(=O)c2cc3ccccc3[nH]2)C[C@H]1COC,-10%
N#Cc1ccc(C(=O)N2CCC3(CC2)NC(=O)N(Cc2ccccc2Cl)C3=O)cc1,2.5µM*
COCc1cc(N2CCc3onc(-c4cccc5ccccc45)c3C2)ncn1,14µM*
Fc1ccc(CN2CCCC3(CC(c4cccc(C(F)(F)F)c4)=NO3)C2)cc1 (stereo not drawn),-16%
COc1cc(CN2CCC3(CCN(CC4CC4)CC3)C(CO)C2)ccc1F (stereo not drawn),8.9µM*
CNC(=O)c1noc([C@@H]2CC(F)(F)CN2Cc2cnn(C(C)C)c2)n1,50%
O=C(NCc1ccncc1)c1cn(C2CN(C(=O)Nc3ccccc3)C2)nn1,18%
COc1ccc(C2C=C(c3cccc(OC)c3)Nc3c(C(=O)Nc4ccccc4)cnn32)cc1 (stereo not drawn),13µM*
COC(=O)C1=C(C)NC(=O)NC1c1ccc(O)cc1 (stereo not drawn),-7%
CCn1cc(S(=O)(=O)N2CCCCC2c2nc(CCOc3ccc(F)cc3)no2)cn1 (stereo not drawn),-1%
COc1cccc2c1ccn2CCNC(=O)C1CC(=O)N(c2n[nH]c3ccccc23)C1 (stereo not drawn),i
O=C(c1ccc(Cl)cc1)N1CCC(N2CCNC2=O)CC1,10%
SMILES,Pf Dd2 growth
Cc1ccc(Nc2c(-c3ccccc3O)nc3cc(C)ccn23)cc1,5.6µM*
O=C1Cc2c(-c3ccccc3Cl)n[nH]c2CN1Cc1ccccc1,7%[44.1 µM]
O=C(Cc1ccc(Cl)cc1)NCC1COc2ncncc2C(=O)N1Cc1ccccc1 (stereo not drawn),i
COc1ccc(-c2cnc3n[nH]c(-c4ccccc4)c3n2)cc1,8%[44.1 µM]
CCc1cc(N2CCCC(C(=O)c3sccc3C)C2)ncn1 (stereo not drawn),i
Cc1cc(C)cc(NC(=O)c2sc3nc(-c4ccccc4)cn3c2C)c1,7%
O=C(O)CCc1cc2n(n1)CCN(C(=O)c1ccccc1-n1cccc1)C2,-4%
O=C(NCc1ccc2c(c1)OCO2)c1nc(-c2cccnc2)c2cnccn12,i
CCNC(=O)NC1(CCOC)CCN(C(=O)Cc2cccc(OC)c2)CC1,i
COc1ccc(OC)c(NC(=O)Cn2c(-c3cnccn3)nc(C)c(CCO)c2=O)c1,-4%
CCOc1ccc(N2CC(c3nc4ccccc4n3CCCOc3ccccc3)CC2=O)cc1 (stereo not drawn),13µM*
CC(C)Oc1cccc(-c2nnc(CCC(=O)N3CCC(Cc4ccccc4)CC3)c(=O)[nH]2)c1,i
CN1CCN(c2nc3c(S(=O)(=O)c4ccc(Cl)cc4)nnn3c3ccsc23)CC1,10µM*
CCC(C)Nc1sc(S(=O)(=O)CC)nc1S(=O)(=O)c1ccc(C)cc1 (stereo not drawn),13µM*
CCOc1ccc(CCNC(=O)c2ccc(C)c(-n3c(C)nc4cccnc43)c2)cc1OCC,-2%
Cc1cccc(C)c1-c1nc(C(=O)NCc2cccnc2)n2ccccc12,-19%
CC1=C[C@@H](CNS(C)(=O)=O)[C@H](C(C)C)C[C@H]1Cc1nnc(-c2cncn2C)o1,i
O=C(Nc1cccc2ccccc12)O[C@@H]1CO[C@H]2[C@@H]1OC[C@@H]2Nc1nccc(-c2ccccc2)n1,-13%
COC(=O)[C@@H](Cc1c[nH]c2ccccc12)NC(=O)[C@H]1CNCCN1S(=O)(=O)c1ccccc1,i
COc1ccc(-c2nn(-c3ccccc3C)cc2CN2CCCOCC2)cc1F,i
COc1ccccc1NC(=O)CN1C(=O)CSc2ccc(S(=O)(=O)N3CCCC3)cc21,-16%
COc1ccc(-c2ccccc2NC(=O)C2CCCN(Cc3c(O)cccc3OC)C2)cc1 (stereo not drawn),1.8µM*
